Measurements reported in PMC5540273 (PLoS ONE, 2017).

Legend:
Conditions in all cases: concentration: 1 μM,replicates: in singlicate; n = 1
PIP5K1A = test system: PIP5K1A
PIP5K1C = test system: PIP5K1C
PIP5K2B = test system: PIP5K2B
PIP5K2C = test system: T1, PIP5K2C
T1 construct: gene PIP4K2C

PKAC-alpha = test system: T2, PKAC-alpha
T2 construct: gene PRKACA

PKAC-beta = test system: T3, PKAC-beta
T3 construct: gene PRKACB

PKMYT1 = test system: PKMYT1
PKN1 = test system: PKN1
PKN2 = test system: PKN2
PLK1 = test system: PLK1
PLK2 = test system: PLK2
PLK3 = test system: PLK3
PLK4 = test system: PLK4
PRKCD = test system: PRKCD
PRKCE = test system: PRKCE
PRKCH = test system: PRKCH
PRKCI = test system: PRKCI
PRKCQ = test system: PRKCQ
PRKD1 = test system: PRKD1
PRKD2 = test system: PRKD2
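Note: KINOMEscan kinase panel screen.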

Row | Compound | %Inh (PIP5K1A) | %Inh (PIP5K1C) | %Inh (PIP5K2B) | %Inh (PIP5K2C) | %Inh (PKAC-alpha) | %Inh (PKAC-beta) | %Inh (PKMYT1) | %Inh (PKN1) | %Inh (PKN2) | %Inh (PLK1) | %Inh (PLK2) | %Inh (PLK3) | %Inh (PLK4) | %Inh (PRKCD) | %Inh (PRKCE) | %Inh (PRKCH) | %Inh (PRKCI) | %Inh (PRKCQ) | %Inh (PRKD1) | %Inh (PRKD2)
1 | O=C(Nc1ccc(Oc2ccc3nc(NC(=O)C4CC4)cn3n2)c(F)c1)c1cccn(-c2ccccc2)c1=O | 1% | 22% | 22% | 76% | 0% | 56% | 0% | 0% | 48% | 0% | 0% | 0% | 0% | 0% | 0% | 0% | 28% | 0% | 0% | 9%
2 | O=C(Nc1ccccc1)c1cccc(Oc2ccc3nccn3n2)c1 | 0% | 23% | 15% | 14% | 5% | 0% | 0% | 26% | 29% | 36% | 5% | 0% | 0% | 0% | 13% | 0% | 5% | 24% | 33% | 0%
3 | CS(=O)c1ccc(-c2coc3ccc(-c4n[nH]c(=O)o4)cc23)cc1 (centres unmarked) | 0% | 68% | 20% | 79% | 0% | 23% | 8% | 8% | 12% | 6% | 4% | 6% | 34% | 24% | 7% | 0% | 8% | 2% | 0% | 4%
4 | COC(=O)c1cccc(NC(=O)NC2CCN(c3ccnc(NCc4ccc(F)cc4)n3)CC2)c1 [GSK1379860] | 0% | 20% | 19% | 2% | 0% | 0% | 0% | 32% | 0% | 0% | 0% | 0% | 0% | 0% | 0% | 32% | 28% | 26% | 12% | 2%
5 | C[C@@H]1CCN(C(=O)N2CCCC2)C[C@@H]1N(C)c1ncnc2[nH]ccc12 | 8% | 0% | 0% | 0% | 0% | 0% | 0% | 86% | 48% | 0% | 20% | 21% | 44% | 17% | 17% | 13% | 30% | 0% | 0% | 54%
6 | COc1cccc(C2=C(Nc3cccc(Cl)c3)C(=O)NC2=O)c1 [SB-341556] | 0% | 23% | 0% | 28% | 0% | 0% | 0% | 5% | 0% | 0% | 0% | 0% | 8% | 26% | 19% | 0% | 0% | 17% | 0% | 0%
7 | COc1cc2c(Nc3ccc(NC(=O)c4ccccc4)cc3)ncnc2cc1OCCCN1CCOCC1 [GSK301329] | 0% | 27% | 14% | 0% | 3% | 14% | 1% | 0% | 0% | 0% | 0% | 0% | 36% | 6% | 0% | 0% | 0% | 9% | 0% | 4%
8 | CCn1c(-c2nonc2N)nc2cncc(CNC3CCNCC3)c21.Cl [SB-747651] | 0% | 25% | 0% | 22% | 85% | 83% | 3% | 39% | 0% | 0% | 0% | 0% | 0% | 77% | 66% | 89% | 10% | 43% | 0% | 0%
9 | O=C(NCC1CC1)c1ccc(-c2cc(C(=O)NC3CC3)ccc2F)cc1 [GW810445] | 54% | 0% | 0% | 22% | 7% | 0% | 0% | 0% | 0% | 6% | 0% | 0% | 0% | 0% | 27% | 0% | 0% | 0% | 0% | 0%
10 | CN(c1ccc2c(c1)nc(NCc1ccc(F)cc1)n2C)c1ccnc(Nc2ccc(CS(C)(=O)=O)cc2)n1.Cl [GW813244] | 12% | 0% | 26% | 52% | 24% | 14% | 4% | 18% | 4% | 0% | 3% | 21% | 73% | 11% | 100% | 0% | 18% | 0% | 0% | 24%
11 | Cl.c1ccc(Oc2ccc(Nc3ccnc4cc(-c5ccc(CN6CCNCC6)o5)ccc34)cc2)nc1 [GW567142] | 0% | 34% | 0% | 23% | 0% | 0% | 0% | 10% | 0% | 22% | 0% | 0% | 16% | 0% | 0% | 0% | 20% | 0% | 24% | 3%
12 | Cn1ccc2ncnc(Oc3ccc(NC(=O)Nc4cncc(C(F)(F)F)c4)c(Cl)c3)c21 | 29% | 20% | 6% | 0% | 0% | 0% | 6% | 0% | 0% | 0% | 0% | 0% | 0% | 2% | 0% | 20% | 0% | 23% | 0% | 0%
13 | Cc1nnc(-c2ccc3occ(-c4ccc(S(C)=O)cc4)c3n2)o1 (centres unmarked) | 9% | 10% | 0% | 43% | 0% | 0% | 64% | 0% | 0% | 0% | 0% | 0% | 0% | 0% | 0% | 4% | 0% | 0% | 22% | 0%
14 | Cn1cc(-c2cccc3c(N)c(C(N)=O)nnc23)cn1 | 0% | 5% | 0% | 7% | 0% | 16% | 9% | 0% | 23% | 14% | 13% | 17% | 26% | 24% | 10% | 36% | 24% | 53% | 0% | 15%
15 | COC(=O)Nc1nc2cc(Oc3ccc(NC(=O)Nc4cc(C(F)(F)F)ccc4Cl)cc3)ccc2[nH]1.Cl [GW697465] | 56% | 63% | 15% | 53% | 0% | 0% | 0% | 0% | 0% | 0% | 0% | 0% | 0% | 0% | 11% | 7% | 0% | 6% | 0% | 1%
16 | Cc1ccn2nc(-c3ccc(F)cc3)c(-c3ccncc3)c2c1.Cl [GW457859] | 54% | 81% | 15% | 26% | 29% | 13% | 0% | 0% | 0% | 0% | 0% | 0% | 2% | 0% | 14% | 8% | 18% | 8% | 17% | 20%
17 | COc1cc2nccc(Nc3ccc(Oc4ccccc4)cc3)c2cc1OC.Cl [GI261656] | 10% | 56% | 46% | 31% | 0% | 0% | 0% | 0% | 0% | 0% | 0% | 0% | 15% | 0% | 0% | 1% | 0% | 0% | 0% | 0%
18 | CCCC(=O)Nc1n[nH]c2ncccc12 [SB-601436] | 24% | 0% | 39% | 0% | 0% | 10% | 0% | 0% | 9% | 0% | 7% | 7% | 0% | 0% | 19% | 0% | 0% | 0% | 0% | 0%
19 | CS(=O)(=O)Nc1ccc(-c2ccnc3[nH]ccc23)cc1 [GSK993273] | 57% | 29% | 55% | 89% | 84% | 85% | 0% | 21% | 18% | 0% | 0% | 0% | 21% | 42% | 64% | 49% | 26% | 57% | 0% | 0%
